Source: PubChem BioAssay (NCATS)
Results filed as inconclusive are left out. The source made the active and inactive calls. Calls come from the whole dose curve; as a rule, active = well fitted curve in the direction sought with a large enough effect; inconclusive = small, poorly fitted or top-dose-only effect, or another doubt; inactive = no such curve, though single readings can be large or run the other way.

These molecules were tested against Ferritin light chain (Equus caballus) (UniProt P02791) (assay: qHTS Validation Assay for Identification of Novel General Anesthetics (AID 2323)). Conditions: horse apoferritin, anesthetic-site fluorescent probe displacement; series mostly up to 76.9 µM.
Sequence of Ferritin light chain (Equus caballus) (P02791 2-175 limits assumed): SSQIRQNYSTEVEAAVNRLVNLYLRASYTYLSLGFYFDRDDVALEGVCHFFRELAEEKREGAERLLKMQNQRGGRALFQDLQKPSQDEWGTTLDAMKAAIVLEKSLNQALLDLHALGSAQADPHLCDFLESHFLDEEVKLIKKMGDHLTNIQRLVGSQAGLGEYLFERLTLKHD
Description: Source: NIH Chemical Genomics Center [NCGC]
Assay Submitter: Roderic Eckenhoff, University of Pennsylvania
Screening Center PI: Christopher P. Austin, NIH
Probe Development: NIH Chemical Genomics Center [NCGC]
Anesthetic development has remained a largely empirical process. There are growing concerns about the cognitive effects of known general anesthetics and acceleration of the onset of neurodegenerative disease. The compounds' toxicity and multiple specific binding targets in the mammalian brain [4] has made them less attractive as drug leads. In this assay, a GABAergic mimetic model system, apoferritin and a profluorescent 1-aminoanthracene ligand (1-AMA), was used to construct a competitive binding assay for identification of novel general anesthetics. The assay was validated for 1-AMA using other known anesthetics, such as isoflurane (CID:3763) and propofol (CID: 4943), [6].
[1] S.L. Bianchi, T. Tran, C. Liu, S. Lin, Y. Li, J.M. Keller, R.G. Eckenhoff, and M.F. Eckenhoff, Brain and behavior changes in 12-month-old Tg2576 and nontransgenic mice exposed to anesthetics. Neurobiol Aging 29 (2008) 1002-10.
[2] Z. Xie, Y. Dong, U. Maeda, R.D. Moir, W. Xia, D.J. Culley, G. Crosby, and R.E. Tanzi, The inhalation anesthetic isoflurane induces a vicious cycle of apoptosis and amyloid beta-protein accumulation. J Neurosci 27 (2007) 1247-54.
[3] P. Honegger, and J.M. Matthieu, Selective toxicity of the general anesthetic propofol for GABAergic neurons in rat brain cell cultures. J Neurosci Res 45 (1996) 631-6.
[4] M.F. Eckenhoff, K. Chan, and R.G. Eckenhoff, Multiple specific binding targets for inhaled anesthetics in the mammalian brain. J Pharmacol Exp Ther 300 (2002) 172-9.
[5] C.A. Butts, J. Xi, G. Brannigan, A.A. Saad, S.P. Venkatachalan, R.A. Pearce, M.L. Klein, R.G. Eckenhoff, and I.J. Dmochowski, Identification of a fluorescent general anesthetic, 1-aminoanthracene. Proc Natl Acad Sci U S A 106 (2009) 6501-6.
[6] W.A. Lea, J. Xi, A. Jadhav, L. Lu, C.P. Austin, A. Simeonov, and R.G. Eckenhoff, A high-throughput approach for identification of novel general anesthetics. PLoS One 4 (2009) e7150.
Three uL of reagents (free 1-AMA (50% saturated solution of 1-aminoanthracene
in PBS) in columns 3, 4 as negative control and 1-AMA/apoferritin mixture (10 uM horse-spleen apoferritin in 50% saturated 1-aminoanthracene in PBS) in columns 1, 2, 5-48) was dispensed into 1536-well Greiner black assay plates. Compounds (23 nL) were transferred via Kalypsys pintool equipped with 1,536-pin array (10 nL slotted pins, V&P Scientific, San Diego, CA). Titration of the positive control, propofol, were delivered via pin transfer from separate control plates to the 2nd column of each assay plate. The starting concentration of the control, dissolved in DMSO, was at 160 mM, followed by two-fold dilution points in duplicate, for a total of 16 concentrations. The plates were incubated for 10 min at room temperature, and then read on an EnVision HTS multilabel reader (Perkin-Elmer, Waltham, MA) (end point read, 3 min/plate) using Fura2 BFP excitation filter (380 nm, bandwidth 10 nm) and fluorescein emission filter (535 nm, bandwidth 25 nm) set. A LANCE/DELFIA dichroic mirror with a cutoff wavelength at 400 nm was used to maximize signal accuracy and strength. Vehicle-only plates, with DMSO being pin-transferred to the entire column 5-48 compound area, were inserted uniformly at the beginning and the end of each library in order to monitor for and record any shifts in the background. Activity was computed as the normalized fluorescence response relative to free 1-AMA and 1-AMA/apoferritin complex values. Concentration-effect relationships were derived by using curve fitting algorithms developed in-house (http://ncgc.nih.gov/pub/openhts/). A four parameter Hill equation was fitted to the concentration-response data by minimizing the residual error between the modeled and observed responses.
In the case of `NC(=S)NCCCC(N)C(=O)O` (stereo not given), the outcome is reported as “inactive”. With `NC(=S)c1ccc[n+]([C@@H]2O[C@@H](COP(=O)([O-])OP(=O)(O)OC[C@H]3O[C@@H](n4cnc5c(N)ncnc54)[C@H](OP(=O)(O)O)[C@H]3O)C(O)C2O)c1` (stereo not given in full) the outcome was “inactive”. With `NCCNC(=O)c1ccc(Cl)cc1` the outcome was “inactive”. In the case of `NC(=O)C1=CN(C2OC(COP(=O)(O)OP(=O)(O)OC[C@H]3O[C@@H](n4cnc5c(N)ncnc54)[C@H](OP(=O)(O)O)[C@H]3O)C(O)C2O)C=CC1` (stereo not given in full), the outcome is reported as “inactive”. In the case of `C[C@H](Cc1ccccc1)Nc1ncnc2c1ncn2[C@@H]1O[C@H](CO)[C@H](O)[C@H]1O`, the outcome is reported as “inactive”. In the case of `CCCCCCCCCCCCCCC/C=C/[C@@H](O)[C@H](NC(=O)CCCCCCCCCCCCC)OC` (tested in a mixture with another compound), the outcome is reported as “inactive”. In the case of `COc1ccc(CCNC[C@@H](O)c2ccc(O)cc2)cc1OC`, the outcome is reported as “inactive”. `CN1C(=O)CCC1c1cccnc1` (stereo not given) was tested, and the outcome was “inactive”. In the case of `Cc1cn([C@H]2C[C@@H](N=[N+]=[N-])[C@@H](CO)O2)c(=O)[nH]c1=O`, the outcome is reported as “inactive”. With `O=C(Cc1ccc(Cl)c(Cl)c1)OCCN1CCCC1` the outcome was “inactive”. In the case of `CC(N)=NCCCC(N)C(=O)O` (stereo not given), the outcome is reported as “inactive”. In the case of `Nc1ncnc2c1ncn2[C@@H]1O[C@H](C(=O)NC2CC2)[C@H](O)[C@H]1O`, the outcome is reported as “inactive”. `Nc1ncnc2c1nc(Sc1ccc(Cl)cc1)n2[C@H]1O[C@@H]2COP(=O)(O)O[C@H]2[C@@H]1O` was tested, and the outcome was “inactive”. `N=C1Sc2ccccc2C2=NCCCN12` was tested, and the outcome was “inactive”. With `C[C@]12CCC(=O)C=C1CC[C@@H]1C2[C@@H](O)C[C@@]2(C)[C@H]1CC[C@]2(O)C(=O)CO` (stereo not given in full) the outcome was “inactive”. With `CN1CCc2cc(Cl)c(O)cc2C(c2ccccc2)C1` (stereo not given) the outcome was “inactive”. In the case of `COC(=O)c1c(-c2cc(OC)c(OC)c(OC)c2)c2ccc(OCc3ccccn3)cc2c(=O)n1-c1ccc(N)cc1`, the outcome is reported as “inactive”. `CCCNC[C@H](O)COc1ccccc1C(=O)CCc1ccccc1` was tested, and the outcome was “inactive”. For `NCC1OC(O[C@@H]2[C@H](O)[C@@H](OC3C(O)C(N)CC(N)C3OC3OC(CO)C(O)C(O)C3N)O[C@@H]2CO)C(N)C(O)C1O` (stereo not given in full), the outcome was “inactive”. `CC(=O)O[C@H]1C[C@@H]2CCC3C(CC[C@@]4(C)[C@H]3C[C@H]([N+]3(C)CCCCC3)[C@@H]4OC(C)=O)[C@@]2(C)C[C@@H]1[N+]1(C)CCCCC1` (stereo not given in full) was tested, and the outcome was “inactive”. For `Nc1nc2c(nc(Br)n2C2O[C@H]3COP(=O)(O)O[C@@H]3C2O)c(=O)[nH]1` (stereo not given in full), the outcome was “inactive”. `CN=C(N)NCCCC(N)C(=O)O` (stereo not given) was tested, and the outcome was “inactive”. In the case of `CNC(=O)[C@H]1O[C@@H](n2cnc3c(NCc4cccc(I)c4)ncnc32)[C@H](O)[C@H]1O`, the outcome is reported as “inactive”. With `OC[C@H]1O[C@@H](n2cnc3c(NCCc4ccccc4)ncnc32)[C@H](O)[C@H]1O` the outcome was “inactive”. `Nc1nc(Nc2ccccc2)nc2c1ncn2[C@@H]1O[C@H](CO)[C@H](O)[C@H]1O` was tested, and the outcome was “inactive”. For `CCCC(=O)NCCc1c2n(c3ccc(OC)cc13)Cc1ccccc1-2`, the outcome was “inactive”. With `O=C(O)CC[C@H](NC(=O)c1ccccc1C(=O)O)C(=O)O` the outcome was “inactive”. In the case of `N[C@H](Cc1ccc(O)c(O)c1)C(=O)O`, the outcome is reported as “inactive”. `COc1cc2c(cc1OC)C(c1ccccc1)CN(C)CC2` (stereo not given) was tested, and the outcome was “inactive”. With `CSc1nc(N)c2ncn([C@@H]3O[C@H](COP(=O)(O)OP(=O)(O)OP(=O)(O)O)[C@H](O)[C@H]3O)c2n1` the outcome was “inactive”. With `CNC(=O)[C@H]1O[C@@H](n2cnc3c(NCc4ccc(N)cc4)ncnc32)[C@H](O)[C@H]1O` the outcome was “inactive”. For `CC(C)C[C@H]1C(=O)N2CCCC2[C@]2(O)O[C@](NC(=O)[C@@H]3C=C4c5cccc6[nH]c(Br)c(c56)C[C@H]4N(C)C3)(C(C)C)C(=O)N12` (stereo not given in full), the outcome was “inactive”. In the case of `OC[C@H]1O[C@@H](n2cnc3c(NC4CCCC4)ncnc32)[C@H](O)[C@H]1O`, the outcome is reported as “inactive”. In the case of `CN1C[C@H](C(=O)N[C@]2(C)O[C@@]3(O)C4CCCN4C(=O)[C@H](Cc4ccccc4)N3C2=O)C[C@@H]2c3cccc4[nH]cc(c34)C[C@H]21` (stereo not given in full), the outcome is reported as “inactive”. With `CC(=O)[C@@]1(O)CC[C@H]2C3CCC4=CC(=O)CC[C@]4(C)C3CC[C@@]21C` (stereo not given in full) the outcome was “inactive”. In the case of `CN(C)C1C(=O)C(C(N)=O)=C(O)[C@@]2(O)C(=O)C3=C(O)c4c(O)ccc(Cl)c4[C@@H](O)C3C[C@@H]12` (stereo not given in full), the outcome is reported as “inactive”. `CNc1ncnc2c1ncn2[C@@H]1O[C@H](CO)[C@H](O)[C@H]1O` was tested, and the outcome was “inactive”. `CC(=O)NCCc1ccc(O)c(O)c1` was tested, and the outcome was “inactive”. With `COc1ccc2c(c1)c(CC(=O)O)c(C)n2Cc1ccc(F)cc1` the outcome was “inactive”. `COc1c2c(nc3ccccc13)OC(C(C)(O)CO)C2` (stereo not given) was tested, and the outcome was “inactive”.
